PubChem BioAssay (NCI)
About 79,000 compounds went through this panel and 15% of them were active in at least one assay; those are over-represented in the sample as a whole. Active and inactive are the calls of the source. Rule as the data show it: active = growth inhibition above about 70%; inactive = the rest.

Assays:
[1] = NCI Yeast Anticancer Drug Screen. Data for the rad50 strain (AID 155);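 also: 0% = growth of vehicle-only cultures of the same strain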; conditions: S. cerevisiae rad50 strain growth inhibition; at 50.0 µM; active compounds read high
Procedure, shortened: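 Inhibition values express reduced yeast growth in compound-treated cultures relative to vehicle-treated controls.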

[2] = NCI Yeast Anticancer Drug Screen. Data for the mec2-1 strain (AID 157); conditions: S. cerevisiae mec2-1 strain, at 50.0 µM, active compounds read high
Procedure, shortened: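 Yeast mec2-1 mutant treated with compound. Readout: growth inhibition vs vehicle controls.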

[3] = NCI Yeast Anticancer Drug Screen. Data for the sgs1 mgt1 strain (AID 161);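 also: 0% = growth of cultures given vehicle only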; conditions: S. cerevisiae sgs1 mgt1 strain, at 50.0 µM, active compounds read high
Procedure, shortened: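 Read-out: growth inhibition vs vehicle controls. Cells: mutant yeast strain deficient in DNA damage repair.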

[4] = NCI Yeast Anticancer Drug Screen. Data for the cln2 rad14 strain (AID 165);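 also: 0% = growth equal to vehicle treated cultures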; conditions: S. cerevisiae cln2 rad14 strain, at 50.0 µM, active compounds read high
Procedure, shortened: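 cln2 rad14 yeast strain; compound exposure; growth inhibition read vs vehicle controls.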

[5] = NCI Yeast Anticancer Drug Screen. Data for the bub3 strain (AID 167); conditions: S. cerevisiae bub3 mutant strain, at 50.0 µM, active compounds read high
Procedure, shortened: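 Steps: expose the mutant yeast strain to compound; grow alongside vehicle-treated cultures; measure growth; express inhibition against the vehicle cultures.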

[6] = NCI Yeast Anticancer Drug Screen. Data for the mlh1 rad18 strain (AID 175); conditions: S. cerevisiae mlh1 rad18 strain growth inhibition; at 50.0 µM; active compounds read high
Procedure, shortened: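 Yeast w/ defined DNA-repair lesions; compound exposure; growth vs vehicle controls → % inhibition.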

Measured: growth inhibition

O=C(Nc1c(Cl)cc(Cl)cc1Cl)ON=C1CCCCC1
inactive: [1] 1.2% | [2] -19% | [3] 11.1% | [4] 12.9% | [5] 15.5% | [6] 3.6%

O=C(NCCc1ccccc1)/C(=C\c1ccc(Cl)cc1Cl)NC(=O)c1ccccc1
inactive: [1] 1.65% | [2] -6.15% | [3] 1.85% | [4] -5.95% | [5] 4.35% | [6] 13.9%

COc1cc(-c2ccc(NC(=O)CC(C)=O)c(OC)c2)ccc1NC(=O)CC(C)=O
inactive: [1] -17.8% | [2] -26.6% | [3] -3.35% | [4] -5.3% | [5] 5.95% | [6] -14%

Oc1ccc2ccccc2c1CN1CCOCC1
inactive: [1] 26.9% | [2] 5.4% | [3] 32.9% | [4] 27.9% | [5] 15.1% | [6] 19%

O=C(O)CSCC(=O)Nc1cc(C(F)(F)F)ccc1Cl
inactive: [1] -28.1% | [2] -36.6% | [3] -25.8% | [4] -22.9% | [5] -11.3% | [6] -11.2%

O=Cc1ccc(Cl)c(Cl)c1
inactive: [1] -3.55% | [2] -9.5% | [3] -18.8% | [4] -16.9% | [5] -5.85% | [6] -23.1%

COC(=O)Cc1cc(COC(C)=O)ccc1C
inactive: [1] 0.05% | [2] 0% | [3] -0.7% | [4] -57% | [5] -17.2% | [6] -7.8%

Nc1cc2c(cc1Cl)C(=O)c1ccccc1C2=O
inactive: [1] 32.4% | [2] 16.6% | [3] 9.75% | [4] -63.6% | [5] 38.4% | [6] 1.35%

COc1ccc2c(ccc[n+]2C)c1
inactive: [1] 19.6% | [2] 30.9% | [3] 3.65% | [4] 19.2% | [5] -15.7% | [6] -25.4%

NC(=S)c1c(N)n(C2OC(CO)C(O)C2O)c2ncnc(N)c12 (centres undefined)
inactive: [1] 7.2% | [2] -9.7% | [3] 7.1% | [4] -3.15% | [5] -5.5% | [6] 2.55%

CSCC[C@@H]1C(=O)N(C)[C@H](C(C)(C)C)N1C(=O)c1ccccc1
inactive: [1] -0.9% | [2] -12.4% | [3] -7.05% | [4] 0.6% | [5] 44.7% | [6] -13.4%

CCN1CCCC(N2c3ccccc3Sc3ccccc32)C1 (centres undefined)
inactive: [1] -9.15% | [2] -15.2% | [3] 8% | [4] -58.8% | [5] 8.5% | [6] -4%

NNC(=O)CCCCl
inactive: [1] -10.5% | [2] -15.7% | [3] -11.5% | [4] 2.75% | [5] -21.3% | [6] -0.2%

CCCC(=O)CC(=O)c1ccccc1
inactive: [1] 7.75% | [2] 10.4% | [3] -3.75% | [4] -13.6% | [5] 5.85% | [6] 4.4%

Cc1[nH]c(=S)[nH]c(=O)c1C
inactive: [1] -5.1% | [2] -28.3% | [3] -35.6% | [4] -3.4% | [5] -34.4% | [6] -1.7%

C=C1CC2(OC1=O)C(=O)N(C)c1ccc(I)cc12 (centres undefined)
active: [1] 91.3% | [2] 93.2% | [3] 92.1% | [4] 90.5% | [5] 91.5% | [6] 91.2%

CCOc1ccc(NC(=S)N2CCC(CCCC3CCN(C(=S)Nc4ccc(OCC)cc4)CC3)CC2)cc1
inactive: [1] -6.6% | [2] -31.9% | [3] -15.1% | [4] 14.9% | [5] -9.05% | [6] -11.4%

Cc1c(-c2ccc(C3CCCCC3)cc2)nc2ccc(F)cc2c1C(=O)O
inactive: [1] 15.3% | [2] 8.15% | [3] 12.3% | [4] 5.3% | [5] 1.8% | [6] -15.2%

C=CCN1CCCC1=O
inactive: [1] 7.85% | [2] 10.6% | [3] 1.5% | [4] -18.6% | [5] -16.2% | [6] 4.05%

COC(=O)C1(CC(C)=O)NC(=S)NC(=O)C1C#N (centres undefined)
inactive: [1] -21.4% | [2] -26.9% | [3] -36.3% | [4] -38.2% | [5] -30.1% | [6] -15.3%

CCCNS(=O)(=O)c1ccc(Cl)cc1
inactive: [1] 20.1% | [2] -2.9% | [3] -0.45% | [4] 1.55% | [5] -4.75% | [6] -3.7%

CN(C)c1ccc2c(N(C)C)cc(N(C)C)nc2c1
inactive: [1] -14.8% | [2] -4.3% | [3] -17.1% | [4] 20.4% | [5] 2.95% | [6] -12%

CC(=O)NCNC(C)=O
inactive: [1] -4.1% | [2] 5.4% | [3] 3.75% | [4] -75.1% | [5] 7.8% | [6] -0.6%

CCCCc1ccc2nc(NC(=O)OC)[nH]c2c1
inactive: [1] -4.25% | [2] 21.5% | [3] 13.6% | [4] 28.8% | [5] 21.5% | [6] 11.1%

C/C(Cc1ccccc1)=N\O
inactive: [1] 3.75% | [2] 3.1% | [3] -20.6% | [4] 19.8% | [5] -7.95% | [6] 7.25%

Nc1ccc2c(c1)Cc1cc(N)c(N)cc1-2
inactive: [1] 10.8% | [2] -7.75% | [3] 10.9% | [4] -18.7% | [5] -3.8% | [6] 5.8%

C#CCSc1nnnn1-c1ccccc1
inactive: [1] -0.6% | [2] -19.9% | [3] 22.2% | [4] 19.4% | [5] 15.8% | [6] 12.4%

CCOP(=O)(NC(c1ccccc1)c1ccccc1)OCC
inactive: [1] 21.9% | [2] -15.2% | [3] 30.6% | [4] 5.55% | [5] 25.1% | [6] 28.8%

CCOC(=O)c1cc(C)[nH]c(=O)c1C#N
inactive: [1] -12.2% | [2] -3.1% | [3] -5.1% | [4] -5.1% | [5] 4.55% | [6] 2.65%

CCc1ccccc1C(=O)N(CC)CC
inactive: [1] -14.8% | [2] 18.4% | [3] 16.6% | [4] 32% | [5] -16.1% | [6] -6.65%

CN=S(=O)(OCCCCCOS(=O)(=NC)c1ccc(C)cc1)c1ccc(C)cc1 (centres undefined)
inactive: [1] 3.75% | [2] -33.8% | [3] -22.9% | [4] -43.4% | [5] -41.3% | [6] -34.9%

CCOC(=O)CO
inactive: [1] 26% | [2] 6.85% | [3] -13.4% | [4] 0.3% | [5] 17.2% | [6] 18.9%

O=C(OCC1CCCO1)c1ccc([N+](=O)[O-])cc1 (centres undefined)
inactive: [1] 2.05% | [2] 21.6% | [3] 12.9% | [4] 9.7% | [5] 30.9% | [6] 12.3%

N=C(N)c1nn(C2OC(CO)C(O)C2O)c2nc[nH]c(=O)c12 (centres undefined)
inactive: [1] 0.75% | [2] -9.5% | [3] 10.2% | [4] 17.6% | [5] 5.7% | [6] 27.1%

Cc1ccc(S(=O)(=O)CCCl)cc1
inactive: [1] 6.8% | [2] -7.35% | [3] -21.9% | [4] -31.2% | [5] 5.3% | [6] 7.85%

S=C(NCc1ccccc1)N1CCC(CCCC2CCN(C(=S)NCc3ccccc3)CC2)CC1
inactive: [1] -9.45% | [2] -32.1% | [3] -3.6% | [4] 6% | [5] 2.85% | [6] -7.35%

Nc1cc(N)ncn1
inactive: [1] -1.3% | [2] -18.9% | [3] 3.6% | [4] 22.5% | [5] -10.1% | [6] 26.7%

COc1cc2c(c(OC)c1OC)-c1ccc(SC)c(=O)cc1[C@@H](NC1OC(CO)C(O)C(O)C1O)CC2 (some centres undefined)
inactive: [1] -10.6% | [2] -1.85% | [3] 5.25% | [4] 6.2% | [5] 5.05% | [6] 3.45%

O=Cc1ccc(F)cc1
inactive: [1] -7.9% | [2] -23.6% | [3] -4.1% | [4] -13.1% | [5] -10.6% | [6] -17.4%

Cc1c(Cl)cccc1NC(=S)NC(=O)c1ccccc1
inactive: [1] 23.7% | [2] 28.2% | [3] 14.8% | [4] 0.4% | [5] 35.4% | [6] 18.1%

O=C(N/N=C\c1ccc(Cl)cc1Cl)c1ccncc1
inactive: [1] 1% | [2] 6.85% | [3] 5.15% | [4] 19.2% | [5] -7% | [6] 3.5%

Nc1ccc(F)cc1F
inactive: [1] 6% | [2] -2.25% | [3] -3.7% | [4] -27.1% | [5] 18.1% | [6] 7.35%

O=c1nc(Nc2cccc(Cl)c2)oc2cc(Cl)oc(=O)c12
inactive: [1] 32.5% | [2] 26% | [3] 51.8% | [4] 19.6% | [5] 36.5% | [6] 42.6%

O=S(=O)(c1ccc(NC(=S)NCc2cccnc2)cc1)N1CCCCC1
inactive: [1] 21.9% | [2] 11.9% | [3] 23.9% | [4] 1.8% | [5] 36.4% | [6] 22.2%
